# Source: PubChem BioAssay (NCI)
# The panel holds about 83,000 compounds, 20% with a hit somewhere; the sample as a whole holds those more often.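 Interpretation: 100, growth as untreated; towards 0, rising growth inhibition; 0, no net growth; 0 to -100, cell death. Compounds scoring below 10 were considered active.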 A number with no mark means an inactive call. The source made the active and inactive calls.
# Key:
# Assay in all cases: NCI-60 one-dose screen, 48 h (100 = growth as untreated, 0 = no growth, -100 = all killed)
# Settings in all cases: 10 µM unless noted
# NCI-H23 lung = test system: NCI-H23 lung
# NCI-H226 lung = test system: NCI-H226 lung
# NCI-H322M lung = test system: NCI-H322M lung
# HOP-62 NSCLC = test system: HOP-62 NSCLC
# NCI-H460 lung = test system: NCI-H460 lung
# HOP-92 NSCLC = test system: HOP-92 NSCLC
# NCI-H522 lung = test system: NCI-H522 lung
# A549/ATCC NSCLC = test system: A549/ATCC NSCLC
# 786-0 renal = test system: 786-0 renal
# COLO 205 colon = test system: COLO 205 colon
SMILES,growth (NCI-H23 lung),growth (NCI-H226 lung),growth (NCI-H322M lung),growth (HOP-62 NSCLC),growth (NCI-H460 lung),growth (HOP-92 NSCLC),growth (NCI-H522 lung),growth (A549/ATCC NSCLC),growth (786-0 renal),growth (COLO 205 colon)
CCOc1ccccc1C(=O)N1CCN(c2cc(Cl)cc(Cl)c2)CC1,24.3%,65.6%,35%,27.1%,5.68% (active),18.2%,-6.41% (active),19.3%,14.5%,-65.9% (active)
CN(C)c1ccc2cc(-c3nc4ccccc4s3)c(N)nc2c1,50.8%,119%,49.8%,40.3%,19.6%,85.1%,17%,28.3%,35.3%,84.1%
O=C1C(Cl)=C(Nc2ccccc2)C(=O)C(Cl)=C1Nc1ccccc1,106%,103%,120%,113%,112%,101%,112%,109%,109%,109%
C=C1C(=O)O[C@H]2[C@H]1CC/C(COC(=O)c1cc(OC)c(OC)c(OC)c1)=C\CC[C@@]1(C)O[C@@H]21,8.29% (active),-12.1% (active),52.9%,22%,16.1%,-59.5% (active),-88.4% (active),24.7%,-90.9% (active),-73.4% (active)
Nc1nc(Cl)c2c(C(F)(F)F)cn(CC3CCNCC3)c2n1,47.5%,111%,100%,103%,103%,57.9%,5.07% (active),94.2%,95.5%,94%
N#Cc1c(N)nc(Cl)c(C#N)c1C(=O)c1ccccc1,67%,87.9%,96.5%,69.4%,61.5%,74.2%,39.1%,70.9%,37.8%,61.6%
O=c1c2ccccc2sc2c(N3CCCC3)nc3ccccc3c12,88.7%,81.3%,110%,97.7%,96.7%,70.8%,100%,103%,102%,116%
O=C(/C=C/c1ccco1)c1cccc(Nc2nc(Nc3ccccc3)nc(Nc3ccccc3)n2)c1,57.6%,99.5%,34.6%,86.5%,8.52% (active),49.1%,78.6%,20.1%,44%,62.3%
COc1ccc(-c2[nH]c3ccccc3c2/C=C(\C#N)S(=O)(=O)c2ccccc2)cc1,17.5%,65.2%,61.9%,35.5%,3.97% (active),65.5%,26.8%,33.9%,22.1%,-39.4% (active)
CC(Cc1cccc(C(F)(F)F)c1)NCCOC(=O)c1ccccc1 (stereo not given),101%,98.3%,100%,102%,114%,114%,100%,105%,97.9%,106%
COc1ccc2c(c1)nnn1c3ncccc3c(N=O)c21,-23.8% (active),-57.7% (active),31%,-41.7% (active),-70% (active),-49.2% (active),-85.7% (active),6.65% (active),-63.1% (active),-61% (active)
O=C(Nc1ccc(Cl)c(Cl)c1)Nc1ccc(Cl)c([N+](=O)[O-])c1,-14.4% (active),1.2% (active),6.27% (active),-3.52% (active),1.62% (active),-23.2% (active),-12.7% (active),4.45% (active),7.48% (active),-80% (active)
Nc1ncnc2c1c(-c1ccc(Oc3ccccc3)cc1)nn2C[C@H]1SSC[C@H]1O,19.3%,-2.25% (active),13.4%,20.1%,-43.6% (active),-4.52% (active),-31.1% (active),-35.8% (active),12.9%,-83.3% (active)
O=C(Nc1ccc(-n2cc(-c3ccncc3)c(-c3ccc(O)c(Cl)c3)n2)cc1)Nc1cccc(Cl)c1Cl,66%,73.7%,79.7%,87.6%,43%,16.5%,66.1%,38.9%,58.3%,39.1%
